The record followed here is PubChem BioAssay.

Several values for one entry are separate records, joined by “and”; a condition that tells them apart may be missing. Equal entries are not always repeated. Results filed as inconclusive are left out. For some of these results: Results with a measured potency or affinity are listed apart. Activity calls are given as the source filed them. Unless noted, no cut-off is given here; in the data, nearly all actives have AC50 up to about 26 µM.

For assay [1], the system named is Neuropilin-2 / VEGF-C interaction (human). The assay is described as follows: small molecules blocking Neuropilin-2/VEGF-C interaction – biochemical, microplate binding format, z-score (AID 743281; call rule not given here). As to conditions: microplate NRP2/VEGF-C binding assay; stronger effect = lower value.
Assay [2] is described as follows: viability loss in pontine glioma line – cell-based, SU-DIPG-XVII, MIPE5.0, CellTiter-Glo, qHTS, dose response (AID 1347060).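 For AC50: cells exposed to compound for 48 hours before viability readout.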 As to conditions: CellTiter-Glo ATP luminescence.
Assay [3] can be described thus: viability loss in pontine glioma line – cell-based, SU-DIPG-XIII, MIPE5.0, CellTiter-Glo, qHTS, dose response (AID 1347064; cut-off not given, nearly all actives have AC50 up to about 23 µM). As to conditions: CellTiter-Glo ATP luminescence.
The nature of assay [4]: viability loss in pontine glioma line – cell-based, SU-DIPG-XXV, MIPE5.0, CellTiter-Glo, qHTS, dose response (AID 1347065).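 Note: cells exposed to compound for 48 hours before ATP readout.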 As to conditions: CellTiter-Glo ATP luminescence.
A short description of assay [5]: JHH-DIPG-1 glioma cell viability, MIPE5.0 library, CellTiter-Glo luminescence, qHTS (AID 1347067).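 Note: cells exposed to compound for 48 hours before readout.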 As to conditions: JHH-DIPG-1 glioma viability, CellTiter-Glo ATP luminescence.
Assay [6] concerns the target ATP-dependent translocase ABCB1 (Homo sapiens) (UniProt P08183). The assay is described as follows: P-glycoprotein substrate transport blockade – cell-based (AID 377; in the data active = fluorescence slope change above about 50%). As to conditions: MDR1-expressing cells, fluorescent substrate accumulation slope; stronger effect = higher value; concentration not given here.
The nature of assay [7]: antimalarial activity against Dd2 strain (AID 2302;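 active = growth inhibition above 50% at the single 2 µM test dose, taken to imply half-maximal potency below 2 µM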;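 note: 0% = DMSO untreated growth and 100% = chloroquine plus artemisinin killed control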). As to conditions: P. falciparum Dd2 in RBCs, LDH growth readout, 72 h; at 2 µM; stronger effect = higher value.
Assay [8] in a line: human hepatoma cell viability loss – ATP luminescence, cytotoxicity control for P. falciparum antimalarial project, primary screen (AID 2303;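 active = inhibition above 50%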;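 note: 0% = DMSO wells and 100% = digitonin-killed cells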). As to conditions: HepG2 viability, 24-48 h, at 10 µM, stronger effect = higher value.
In assay [9] the target is Calcium-dependent protein kinase 1 (Plasmodium falciparum (isolate 3D7)) (UniProt P62344). As to the kind of experiment: PfCDPK1 kinase inhibitors, biochemical, TCAMS library (AID 1159585; cut-off not given, nearly all actives have IC50 up to about 0.98 µM;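 note: inhibitors leave more ATP so luminescence rises with inhibition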). As to conditions: recombinant PfCDPK1, Kinase-Glo ATP depletion luminescence.
The target of assay [10] is Plasmodium falciparum protein kinase 6 (PK6, PF3D7_1337100) (UniProt Q8IDW1). As to the kind of experiment: PfPK6 kinase inhibitors, biochemical, TCAMS library (AID 1159586; call rule not given here). As to conditions: recombinant PfPK6, Kinase-Glo ATP depletion luminescence.
In assay [11] the target is Protein kinase 7 (PK7), Plasmodium falciparum 3D7 (PF3D7_0213400) (UniProt Q7YTF7). The assay is described as follows: inhibition of Plasmodium PK7 catalytic activity – biochemical, TCAMS antimalarial set, Kinase-Glo luminescence (AID 1159587; call rule not given here). As to conditions: recombinant PfPK7, Kinase-Glo ATP depletion luminescence.
In assay [12] the target is Calcium-dependent protein kinase 4 (Plasmodium falciparum (isolate 3D7)) (UniProt Q8IBS5). As to the kind of experiment: PfCDPK4 kinase inhibitors, biochemical, TCAMS library (AID 1159588; cut-off not given, nearly all actives have IC50 up to about 0.91 µM). As to conditions: recombinant PfCDPK4, Kinase-Glo ATP depletion luminescence.
The nature of assay [13]: chitosan synthesis blockers in C. neoformans – flow cytometry, Cibacron Brilliant Red staining (AID 1347148; call rule not given here;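 note: compound exposure lasted three days at 37 degrees C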). As to conditions: Cryptococcus neoformans chitosan, stronger effect = lower value; at 10 µM unless noted.
The nature of assay [14]: growth inhibition, single agents and combos, CRL2098, cell-based, BGB or cisplatin IC20 combos, synergistic combos for chromothripsis tumors (AID 1671454; in the data active = inhibition above about 80%;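 note: cells exposed for 96 h before readout; 0% = vehicle DMSO and 100% = killing by high DMSO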). As to conditions: CRL2098 osteosarcoma cells, drug combinations, stronger effect = higher value.
The nature of assay [15]: growth inhibition, single agents and combos, HD-MB03, cell-based, BGB or cisplatin IC20 combos, synergistic combos for chromothripsis tumors (AID 1671455; in the data active = inhibition above about 83%;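 note: 0% = vehicle DMSO and 100% = high DMSO as cytotoxic control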). As to conditions: HD-MB03 medulloblastoma cells, stronger effect = higher value.
Assay [16] can be described thus: growth inhibition, single agents and combos, UWB1.289, cell-based, BGB or cisplatin combos, synergistic combos for chromothripsis tumors (AID 1671456; in the data active = inhibition above about 80%;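 note: cells exposed to compound for four days; 0% = vehicle DMSO and 100% = killing by high DMSO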). As to conditions: UWB1.289 ovarian carcinoma cells, stronger effect = higher value.
Assay [17] in a line: growth inhibition, single agents and combos, LFS_MB_2R, cell-based, cisplatin combos, synergistic combos for chromothripsis tumors (AID 1671457; in the data active = inhibition above about 80%;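 note: cells exposed to compound for four days before readout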). As to conditions: LFS_MB_2R medulloblastoma cells, stronger effect = higher value.
Assay [18] can be described thus: UWB1.289_BRCA1 ovarian cancer growth, cell-based, BGB or cisplatin combinations (AID 1671459; in the data active = inhibition above about 80%). As to conditions: UWB1.289 BRCA1 ovarian carcinoma, drug combinations, stronger effect = higher value.
The nature of assay [19]: drug combination toxicity in non-malignant astrocytes – cell-based, BGB or cisplatin IC20 combos, cytotoxicity control for chromothriptic childhood tumor combination screen (AID 1671460; in the data active = inhibition above about 80%;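 note: cells exposed to compounds for 96 hours before viability readout; 0% = vehicle and 100% = killing control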). As to conditions: Human astrocytes, viability inhibition, drug combinations, at 0.5 µM, stronger effect = higher value.
Assay [20] is described as follows: compounds altering HSF1 focus formation in cells – imaging, Selleck Cancer Library (AID 1347162; in the data active = plate-normalised HSF1 focus index below about 0.46). As to conditions: human cells, HSF1 nuclear foci imaging, at 10 µM; SSMD: measured here: HSF1 foci SSMD mean; cell count: measured here: cell number; plate-normalised HSF1 focus index: stronger effect = lower value.

Chain of ATP-dependent translocase ABCB1 (Homo sapiens) (P08183 whole entry, looked up): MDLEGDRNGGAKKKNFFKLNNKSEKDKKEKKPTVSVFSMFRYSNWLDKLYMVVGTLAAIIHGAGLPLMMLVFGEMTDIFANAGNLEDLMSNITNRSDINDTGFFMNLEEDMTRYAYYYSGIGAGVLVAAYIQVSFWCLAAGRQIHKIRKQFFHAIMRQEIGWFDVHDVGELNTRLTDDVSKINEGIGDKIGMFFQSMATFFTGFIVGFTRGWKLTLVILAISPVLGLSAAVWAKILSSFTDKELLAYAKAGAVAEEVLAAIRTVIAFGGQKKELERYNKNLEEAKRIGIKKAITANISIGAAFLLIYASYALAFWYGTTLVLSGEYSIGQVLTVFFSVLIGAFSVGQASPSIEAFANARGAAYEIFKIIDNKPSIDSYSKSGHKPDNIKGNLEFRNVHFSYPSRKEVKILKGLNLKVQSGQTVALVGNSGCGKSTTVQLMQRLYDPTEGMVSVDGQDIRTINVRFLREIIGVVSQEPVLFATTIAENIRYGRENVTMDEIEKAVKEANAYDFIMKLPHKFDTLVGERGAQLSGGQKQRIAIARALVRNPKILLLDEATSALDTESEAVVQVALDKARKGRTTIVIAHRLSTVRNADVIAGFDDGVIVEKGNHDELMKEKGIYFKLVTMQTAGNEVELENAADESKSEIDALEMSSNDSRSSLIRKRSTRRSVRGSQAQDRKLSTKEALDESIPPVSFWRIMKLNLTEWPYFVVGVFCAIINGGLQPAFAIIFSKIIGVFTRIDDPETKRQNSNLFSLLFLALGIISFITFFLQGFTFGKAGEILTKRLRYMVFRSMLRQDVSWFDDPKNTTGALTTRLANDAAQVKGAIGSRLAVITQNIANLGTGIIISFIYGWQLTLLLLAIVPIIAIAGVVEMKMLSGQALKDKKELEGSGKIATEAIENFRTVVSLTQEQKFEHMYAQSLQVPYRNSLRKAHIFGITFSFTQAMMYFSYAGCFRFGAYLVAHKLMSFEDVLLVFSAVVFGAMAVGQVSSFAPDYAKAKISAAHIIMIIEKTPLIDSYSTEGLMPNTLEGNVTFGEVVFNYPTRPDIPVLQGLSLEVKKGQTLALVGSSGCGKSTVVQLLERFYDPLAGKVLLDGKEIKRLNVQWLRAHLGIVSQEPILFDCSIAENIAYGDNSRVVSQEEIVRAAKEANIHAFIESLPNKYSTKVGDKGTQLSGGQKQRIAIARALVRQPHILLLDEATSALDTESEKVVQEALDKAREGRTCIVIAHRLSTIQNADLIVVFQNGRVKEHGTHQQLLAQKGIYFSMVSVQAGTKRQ
Chain of Protein kinase 7 (PK7), Plasmodium falciparum 3D7 (PF3D7_0213400) (Q7YTF7 1-343): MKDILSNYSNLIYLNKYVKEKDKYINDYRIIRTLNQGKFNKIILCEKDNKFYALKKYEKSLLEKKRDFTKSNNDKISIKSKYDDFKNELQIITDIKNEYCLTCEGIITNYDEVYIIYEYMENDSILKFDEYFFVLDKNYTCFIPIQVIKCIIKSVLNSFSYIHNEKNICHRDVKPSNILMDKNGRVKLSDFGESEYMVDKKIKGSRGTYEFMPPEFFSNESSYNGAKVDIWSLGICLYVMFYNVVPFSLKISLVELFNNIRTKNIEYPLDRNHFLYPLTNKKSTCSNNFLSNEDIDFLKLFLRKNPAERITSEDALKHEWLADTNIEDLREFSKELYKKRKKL
Chain of Plasmodium falciparum protein kinase 6 (PK6, PF3D7_1337100) (Q8IDW1 1-305): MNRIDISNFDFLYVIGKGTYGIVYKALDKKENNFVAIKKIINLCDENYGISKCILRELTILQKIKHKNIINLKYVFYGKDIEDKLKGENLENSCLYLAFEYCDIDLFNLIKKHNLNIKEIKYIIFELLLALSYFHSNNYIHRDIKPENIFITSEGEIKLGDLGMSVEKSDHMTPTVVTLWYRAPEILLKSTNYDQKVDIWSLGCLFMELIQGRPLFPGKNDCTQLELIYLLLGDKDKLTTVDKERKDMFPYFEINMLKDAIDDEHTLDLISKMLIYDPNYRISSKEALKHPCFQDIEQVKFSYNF
Chain of Calcium-dependent protein kinase 1 (Plasmodium falciparum (isolate 3D7)) (P62344 whole entry, looked up): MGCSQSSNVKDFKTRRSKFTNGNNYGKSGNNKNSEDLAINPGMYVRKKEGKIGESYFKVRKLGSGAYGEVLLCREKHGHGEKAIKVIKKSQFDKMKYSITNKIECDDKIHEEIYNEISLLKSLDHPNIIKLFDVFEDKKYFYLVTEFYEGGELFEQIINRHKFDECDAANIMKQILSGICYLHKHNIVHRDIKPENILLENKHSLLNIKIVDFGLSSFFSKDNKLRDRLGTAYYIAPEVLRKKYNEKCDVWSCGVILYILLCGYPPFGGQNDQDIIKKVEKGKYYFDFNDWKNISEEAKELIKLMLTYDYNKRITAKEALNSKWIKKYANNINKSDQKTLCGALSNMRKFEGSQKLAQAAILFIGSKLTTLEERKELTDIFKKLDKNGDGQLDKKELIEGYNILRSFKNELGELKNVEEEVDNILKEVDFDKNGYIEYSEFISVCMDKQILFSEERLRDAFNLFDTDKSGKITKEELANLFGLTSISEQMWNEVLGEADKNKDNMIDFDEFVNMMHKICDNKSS
Chain of Calcium-dependent protein kinase 4 (Plasmodium falciparum (isolate 3D7)) (Q8IBS5 whole entry, looked up): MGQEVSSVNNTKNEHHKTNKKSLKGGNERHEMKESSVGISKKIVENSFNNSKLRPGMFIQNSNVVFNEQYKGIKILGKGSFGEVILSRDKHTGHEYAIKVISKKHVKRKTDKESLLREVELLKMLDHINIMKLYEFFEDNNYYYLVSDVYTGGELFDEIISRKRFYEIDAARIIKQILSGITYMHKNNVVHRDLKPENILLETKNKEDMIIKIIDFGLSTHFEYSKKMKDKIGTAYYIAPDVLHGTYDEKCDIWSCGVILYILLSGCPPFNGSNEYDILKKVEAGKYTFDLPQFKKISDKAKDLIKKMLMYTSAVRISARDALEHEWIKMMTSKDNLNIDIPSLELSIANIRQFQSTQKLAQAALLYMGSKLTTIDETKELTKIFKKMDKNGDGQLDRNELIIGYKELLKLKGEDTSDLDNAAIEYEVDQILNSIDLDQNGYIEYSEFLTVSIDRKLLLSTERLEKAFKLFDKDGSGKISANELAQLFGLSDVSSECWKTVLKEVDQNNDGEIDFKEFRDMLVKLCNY

In the case of `CC(C)(C)NCC(O)c1ccc(O)c(CO)c1` (stereo not drawn), the z-score in assay [1] is -0.605 (inactive). Besides, the call in assay [2], in assay [3], in assay [4] and in assay [5] was inactive.
On to `COC(=O)C1=C(C)NC(C)=C(C(=O)OCCN(C)Cc2ccccc2)C1c1cccc([N+](=O)[O-])c1` (stereo not drawn), for which the fluorescence slope change in assay [6] is 15.7% (inactive).
For the compound `CCN(CC)CCOc1ccc(Cc2ccccc2)cc1`, the compound was classed as inactive in assay [3] and in [5].
As to `CN/C(=C\[N+](=O)[O-])NCCSCc1ccc(CN(C)C)o1`, the fluorescence slope change in assay [6] is 105% (active).
On to `COc1ccc2cc([C@H](C)C(=O)O)ccc2c1`, for which the z-score in [1] was -0.354 (inactive). Further, the call in assay [2] and in assay [5] was inactive.
Regarding `Cc1cc(NS(=O)(=O)c2ccc(N)cc2)no1`, in assay [6], the fluorescence slope change is 62% (active).
Consider `COc1cc(Cc2cnc(N)nc2N)cc(OC)c1OC`, for which the growth inhibition in assay [7] was 2% (inactive). In addition, the inhibition in assay [8] was 0% (inactive). Also, the result in assay [9], in [10], in assay [11] and in assay [12] was inactive.
`CC(C)NCC(O)COc1cccc2[nH]ccc12` (stereo not drawn): in [6], the fluorescence slope change is 68.5% (active).
Turning to `O=C(O)CCc1nc(-c2ccccc2)c(-c2ccccc2)o1`, in [1], the z-score was 0.876 (inactive).
With `CN1C(=O)CC[C@H]1c1cccnc1`, the fluorescence slope change in assay [6] is 94.5% (active). Moreover, the z-score in assay [1] is -0.371 (inactive).
For the compound `CN1CCN(C2=Nc3cc(Cl)ccc3Nc3ccccc32)CC1`, the AC50 in assay [4] was 13.2 µM (active). For the same compound, the fold fluorescence in assay [13] was 11 [at 153 µM] (inactive).
Consider `CCCC(CCC)C(=O)O`, for which the compound was called inactive in assay [2], in [4] and in assay [5]. Also, the inhibition in [14] (at 0.5 µM) is -45.4% (inactive) and -15.9% (inactive); in assay [14] (measured here: combination with BGB at IC20, at 0.5 µM), -45.9% and -23.5%; in assay [14] (measured here: combination with cisplatin at IC20, at 0.5 µM), -34.5% and 0.202%; in assay [15] (at 0.5 µM), -15.1% (inactive) and -0.6% (inactive); in assay [15] (measured here: combo with BGB at IC20, at 0.5 µM) it was -17% and -10.3%; in assay [15] (measured here: combo with cisplatin at IC20, at 0.5 µM), -14.1% and 6.37%. For the same compound, the inhibition in assay [16] (at 0.5 µM) was -4.81% (inactive) and 13.2% (inactive); in [16] (measured here: inhibition with BGB combination, at 0.05 µM), -26.3% and 5.38%; in assay [16] (measured here: inhibition with cisplatin combination, at 0.05 µM), -23.4% and 27.8%; in [17] (at 0.5 µM), -16.9% (inactive) and 1.18% (inactive); in assay [17] (measured here: combination with cisplatin, at 0.5 µM), -15.6% and 6.48%; in [17] (measured here: combination with cisplatin, at 5 µM), -69.4% and 11.4%. For the same compound, the inhibition in assay [18] (BGB combination, concentration series, at 5 µM) was -15.2% and 3.45%; in assay [18] (at 0.5 µM), -19% (inactive) and 7.15% (inactive); in assay [18] (cisplatin combination, concentration series, at 5 µM), 0.227% and -13.4%; in [19], -9% (inactive) and 2.09% (inactive); in [19] (measured here: combo with BGB IC20), -11% and 1.03%; in [19] (measured here: combo with cisplatin IC20) it was 0.797% and 9.29%.
For `O=C(CCCN1CCC(O)(c2ccc(Cl)cc2)CC1)c1ccc(F)cc1`, the fluorescence slope change in assay [6] is 23.3% (inactive). In addition, in assay [1], the z-score is -0.0752 (inactive).
Turning to `COCCCOc1ccnc(CS(=O)c2nc3ccccc3[nH]2)c1C` (stereo not drawn), the z-score in [1] is 0.22 (inactive). In addition, the compound was classed as inactive in assay [2] and in assay [4].
In the case of `Clc1ccccc1CN1CCc2sccc2C1`, the z-score in [1] was 0.918 (inactive). In addition, the call in assay [2], in assay [3], in assay [4] and in [5] was inactive.
As for `O=C(O)c1cn(C2CC2)c2cc(N3CCNCC3)c(F)cc2c1=O`, the fluorescence slope change in assay [6] is 54.5% (active). Also, the result in assay [2], in [3], in [4] and in assay [5] was inactive.
Take `CC(C)c1c(C(=O)Nc2ccccc2)c(-c2ccccc2)c(-c2ccc(F)cc2)n1CC[C@@H](O)C[C@@H](O)CC(=O)O`: the compound was classed as inactive in assay [3].
Consider `COc1ccc(-c2nc3ccc(C4=NNC(=O)CC4C)cc3[nH]2)cc1` (stereo not drawn), for which the half-maximal activity concentration (AC50) in [2] is 16.6 µM (active).
For the compound `C[N+]1(C)CCC(OC(=O)C(O)(c2ccccc2)C2CCCC2)C1` (stereo not drawn), the z-score in assay [1] is -0.121 (inactive).
Regarding `O=S(=O)(c1cccc2cnccc12)N1CCCNCC1`, the call in assay [2], in [3], in assay [4] and in assay [5] was inactive. For the same compound, the fold fluorescence in assay [13] was 2.56 [at 137.3 µM] (active).
Turning to `NCCCC(O)(P(=O)(O)O)P(=O)(O)O`, the compound was called inactive in assay [2], in assay [3], in assay [4] and in assay [5].
As for `O=C(O)CCn1c2c(c3ccccc31)C[C@H](NS(=O)(=O)c1ccc(F)cc1)CC2`, the call in assay [2], in assay [4] and in [5] was inactive.
For `CC(C)(C)c1ccc(C(O)CCCN2CCC(C(O)(c3ccccc3)c3ccccc3)CC2)cc1` (stereo not drawn), the fluorescence slope change in assay [6] was 182% (active).
With `O=C(O)COCCN1CCN(C(c2ccccc2)c2ccc(Cl)cc2)CC1` (stereo not drawn), the fluorescence slope change in assay [6] is 28.7% (inactive).
Turning to `CC(C)(C)CC(C)(C)c1ccc(OCCOCC[N+](C)(C)Cc2ccccc2)cc1`, the fluorescence slope change in [6] was 152% (active).
On to `CC(C)n1c(/C=C/[C@@H](O)C[C@@H](O)CC(=O)O)c(-c2ccc(F)cc2)c2ccccc21`, for which, in [20], the SSMD came to 2.42, the cell count turned out to be 6600 and the plate-normalised HSF1 focus index is 1.13 (inactive).
`CN1[C@@H]2CC(OC(=O)[C@H](CO)c3ccccc3)C[C@H]1[C@@H]1O[C@@H]12` (stereo partly drawn): in assay [1], the z-score was -0.461 (inactive).
Regarding `O=C(NCC1CCCCN1)c1cc(OCC(F)(F)F)ccc1OCC(F)(F)F` (stereo not drawn), the compound was called inactive in [2], in assay [3], in assay [4] and in assay [5].
Turning to `Cc1ccc(/C(=C\CN2CCCC2)c2ccccn2)cc1`, the fluorescence slope change in assay [6] was 91.4% (active).
